In all, about 68,000 compounds went through this assay and about 2,700 (4%) showed an effect of 50% or more. The sample as a whole holds a higher share of strong results than the screen did.

In this experiment the test system is Plasmodium berghei. The experiment in a line: Screen against P. berghei liver stage (PbLuc), transformed with Luciferase, at 2uM. The experiment is classed as functional, HepG2. The conditions noted are these: tested at 2 uM.
As for `O=C(Nc1ccncc1)C1=NN(c2ccccc2)C(=O)CN1`, the INHIBITION was found to be 17.59%.

As to `CCCN1CCCC2(CCN(S(=O)(=O)c3cccnc3)C2)C1=O` (configuration not stated), the INHIBITION is 11.9%.

In the case of `CCC(C)S(=O)(=O)N1CCc2nc(C3CCNCC3)ncc2C1` (configuration not stated), the INHIBITION was found to be -0.83%.

For `Cc1ccnc(C2(C)CCCN2S(=O)(=O)c2cccnc2)n1` (configuration not stated), the INHIBITION was -0.7%.

On to `CC(=O)NCCN1CCC(c2cccs2)CC1`, for which the INHIBITION is reported as 26.64%.

As to `COCCOc1ncccc1C(=O)N1CCCCC1c1nccs1` (configuration not stated), the INHIBITION was found to be -10.05%.

Turning to `CCC(=O)N1CCN(Cc2cnc(C)nc2)[C@H]2CS(=O)(=O)C[C@H]21`, the INHIBITION was -36.29%.

On to `O=C(C1CCC1)N1CCC2(CCCN2CC2CC2)CC1`, for which the INHIBITION was found to be 55.66%.

For `Cc1cccc(C2(O)CCN(Cc3ccccc3N3CCCC3)CC2)c1`, the INHIBITION was 4.06%.

`CN(C)CC(=O)N1CCCC2(CCC(=O)N(CCc3c[nH]cn3)C2)C1` (configuration not stated): the INHIBITION is 38.93%.

On to `O=C(CCCn1cncn1)N1CCC2(CCCNC2=O)C1` (configuration not stated), for which the INHIBITION is on record as 43.1%.

`CC(C)C1CN(C(=O)c2ccsc2)CCS1` (configuration not stated): the INHIBITION turned out to be -9.94%.

As for `O=C(CCc1cn[nH]c1)N1CCC(C2CCN(c3ncccn3)CC2)C1` (configuration not stated), the INHIBITION worked out at 45.48%.

In the case of `COc1cc(N2C[C@@H](C)[C@](O)(C3CC3)C2)ncn1`, the INHIBITION is 18.38%.

`O=C1NCCCCC1NC(=O)N1CCc2ccccc21` (configuration not stated): the INHIBITION is on record as 50.42%.

Consider `CCC(C)n1cnc(S(=O)(=O)N(C)c2cccnc2N(C)C)c1` (configuration not stated), for which the INHIBITION was 11.9%.

As for `CNc1[nH]nc(N)c1NC(=O)c1ccccc1`, the INHIBITION is listed as -11.22%.

On to `COCCNC(=O)[C@@]12CCO[C@@H]1CCN(Cc1cc(C)on1)C2`, for which the INHIBITION is listed as 10.43%.

For `CN(CCCc1ccc(C(F)(F)F)cc1)Cc1nccn1C`, the INHIBITION is given as 59.08%.

With `c1ccc(-n2nnnc2NCc2ccc3c(c2)OCO3)cc1`, the INHIBITION amounted to -26.04%.

For `O=C(N[C@]12CC1CN(C(=O)c1ccco1)C2)c1ccco1` (some centres not stated), the INHIBITION amounted to -50.87%.

Take `c1ccc(CN2Cc3[nH]nc(COc4cccnc4)c3C2)nc1`: the INHIBITION is 18.6%.

Turning to `COCCn1/c(=N\C(=O)CN(C)S(C)(=O)=O)sc2cc(C)ccc21`, the INHIBITION came out at 29.19%.

As for `CCC(NC1CSCCSC1)c1ccc(S(C)(=O)=O)cc1` (configuration not stated), the INHIBITION is reported as 9.51%.

Turning to `Cc1cc(CNC2(CO)CCOCC2)ccc1Br`, the INHIBITION came to 51.08%.

In the case of `CC(C)NS(=O)(=O)c1cc(C(=O)O)cc(-c2ccccc2CN(C)C)c1`, the INHIBITION was determined as 58.24%.

Consider `C1CC(CN2CCc3c(nnn3CC3CC3)C2COCC2CC2)C1` (configuration not stated), for which the INHIBITION is reported as -38.23%.

Source of the values: ChEMBL document CHEMBL4513216, “Probing the Open Global Health Chemical Diversity Library for Multistage-Active Starting Points for Next-Generation Antimalarials” (ACS Infect Dis, 2020).
